Our source for the max response values is PubChem BioAssay AID2314 (National Center for Advancing Translational Sciences (NCATS), 2010).

SMILES strings stand for the structures. Where “and” joins values, the source holds several entries; their conditions need not be identical. Equal values may be shown once. The whole screen tested about 300,000 compounds, of which about 37,000 (12%) were called active. The sample as a whole holds a higher share of actives than the screen did. Values without a mark were called inactive. No stated cut-off is given here; in the data, active means max response mostly above about 13% (no sharp cut-off); inactive means mostly below about 14%.

This assay in a line: Cycloheximide Counterscreen for Small Molecule Inhibitors of Shiga Toxin. Further: read at 38.3 µM for the half of the compounds with a filed dose; 0% is about no effect. Conditions: cell reporter, cycloheximide protein synthesis inhibition counterscreen; hits give high values. In general terms: The purpose of a counterscreen is to sort out artefacts and off-target activity.
In the case of `c1cc(-c2nn[nH]n2)ccc1CN1CCCCC1`, the max response was -1.37%.

`COc1ccc(C)cc1N(CC(=O)NC(C)c1ccccc1)S(C)(=O)=O` (stereo not drawn): the max response is 5.61%.

`COc1ccc(CN(Cc2ccco2)S(=O)(=O)c2ccc(S(=O)(=O)N3CCCC3)cc2)cc1`: the max response is -2.84%.

Take `COc1ccc(-c2onc(C)c2-c2ccc3c(c2)OCCO3)c(O)c1`: the max response was -1.9%.

As to `O=C(Nc1cccc2cccnc12)c1cccc(Cl)c1`, the max response was 49.1% (active).

For `CC(=O)c1c(C)[nH]c(C(=O)OCC(=O)Nc2cc(S(=O)(=O)N3CCCCC3)ccc2C)c1C`, the max response was -1.55%.

Turning to `O=C(Nc1ccc(F)cc1F)N1CCCN(CCOc2ccccc2)CC1`, the max response was -1.88%.

In the case of `Cn1c(SCC(=O)C(C)(C)C)nnc1-c1ccccn1`, the max response was 18.9%.

For the molecule `COc1ccc(NC(=S)NC2CCS(=O)(=O)C2)cc1` (stereo not drawn), the max response was -3.34%.

Regarding `COc1cc(NS(=O)(=O)c2ccc3ccccc3c2)c2ncccc2c1`, the max response was -1.06% and -1.79%.

In the case of `CCOc1ccc(NC(=O)CSc2nncn2C)cc1`, the max response is 3.07%.

Consider `Oc1ccccc1C1=NN(c2ccccc2)C(c2ccccc2)C1` (stereo not drawn), for which the max response is 49.1% (active).

Consider `COCCCN1C(=O)c2ccc(C(=O)Nc3ccc(OC)cc3OC)cc2C1=O`, for which the max response is 0.803%.

With `CCn1c(CSc2nc(C)cc(C)n2)nnc1SCC(N)=O`, the max response is -2.49%.

`CS(=O)(=O)N(CC(=O)Nc1ccc(F)cc1F)c1cccc([N+](=O)[O-])c1`: the max response was 1.91%.

Turning to `Cc1cc(C)n(CC(O)COc2ccc(C(C)(C)C)cc2)n1` (stereo not drawn), the max response is 10.5%.

Turning to `CCCCSc1nnc2c(n1)OC=Nc1ccccc1-2`, the max response was 12.2%.

Take `COC(=O)c1sccc1NC(=O)CCC1CCCC1`: the max response was 11%.

For `Cc1ccc2c(c1)N(CC(=O)N(Cc1ccccn1)Cc1ccco1)C(=O)C(C(C)C)O2` (stereo not drawn), the max response is 8.51%.

Consider `Cc1cc(C)c2nc(SCCC#N)nc(C)c2c1`, for which the max response is 1.85%.

`CC(=O)c1cc2c(cc1NC(=O)Cn1nc(-c3ccc(F)cc3)ccc1=O)OCO2`: the max response was 0.865%.

In the case of `CCn1c(SCC(=O)Nc2nc3ccc(OC)cc3s2)nnc1-c1ccoc1C`, the max response is 23.1% (active).

Consider `Cc1nonc1C1CCCN1Cc1nc(-c2ccc(F)cc2F)oc1C` (stereo not drawn), for which the max response was 6.22%.

Regarding `Cc1ccc(Cl)cc1NC(=O)c1ccccn1`, the max response is 19.9% (active).

Turning to `COc1ccc(N/C=C(\C2OC(=O)c3ccccc32)[N+](=O)[O-])cc1` (stereo not drawn), the max response was 7.23%.

For the molecule `C[C@H](NC(=O)C1CC(=O)N(c2ccc3c(c2)OCCO3)C1)C(=O)N1CCC(C(=O)O)CC1` (stereo partly drawn), the max response is 7.17%.

As for `CCC(=O)/C(=C(/O)c1ccccc1)c1nc2ccccc2[nH]1`, the max response is 31% (active).

On to `O=C(Nc1ccccc1)Nc1ccccc1C(=O)NCc1ccco1`, for which the max response is 12.3% (active).

Regarding `CCOc1ccc(-n2c(SCC(=O)OC)nc3sc4c(c3c2=O)CCN(C)C4)cc1`, the max response was -9.49%.

With `Cc1nnc(N/N=C/c2cccs2)[nH]c1=O`, the max response was -2.07%.

`CN(CCC1CCOCC1)C(=O)CC1C(=O)NCCN1Cc1cccc(F)c1` (stereo not drawn): the max response is -2.83%.

Consider `COc1ccc(CNC(=O)C(=O)NCC2OCCN2C(=O)c2ccc(OC)cc2)cc1` (stereo not drawn), for which the max response was -1.12%.

Take `CCOC(=O)/C(C#N)=C\c1c(C)cc(C)c(COC(C)=O)c1C`: the max response is 0.938%.

For the molecule `c1ccc(C(c2ccccc2)N2CCN(Cc3nnnn3C3CCCCC3)CC2)cc1`, the max response was -1.95%.

On to `CCOC(=O)c1[nH]c2c(c1-c1ccccc1)C(=O)CC(c1ccc(Cl)cc1)C2` (stereo not drawn), for which the max response was 5.07%.

Turning to `O=C(/C=C/c1cnc2ccccc2n1)NC1CCCCCC1`, the max response was 49.7% (active).

For `COc1cc(C(=O)OCc2ccc([N+](=O)[O-])cc2)cc(OC)c1OC`, the max response is -1.24%.

With `CCOc1ccc(C(=O)NCCCN2CCCC2=O)cc1`, the max response is 16.9% (active).

On to `CC1(C)NC(=O)N(CC(=O)Nc2cc(C(F)(F)F)cc(C(F)(F)F)c2)C1=O`, for which the max response was -1.59%.

In the case of `CC(/C=C/c1ccccc1)=N\NC(=O)C1CC1(C)c1ccccc1` (stereo not drawn), the max response is -2.65%.

`O=C(O)CC/C(=C\c1cc2c(cc1Br)OCO2)c1nc2ccccc2s1`: the max response is 0.661%.

With `c1ccc2cc3c(NCCN4CCOCC4)ccnc3cc2c1`, the max response is -2.42%.

With `O=C(O)/C=C/C(=O)NNc1ccc([N+](=O)[O-])cc1`, the max response was 10.2%.

Consider `CCOC(=O)c1cc(C(=O)Nc2ccc(S(=O)(=O)Nc3ccc(OC)cc3)cc2)nn1C`, for which the max response was 3.41%.

Consider `Cc1cc(C)c(C2C3=C(Nc4c2c(C)nn4-c2ccccn2)c2ccccc2C3=O)c(C)c1` (stereo not drawn), for which the max response was -1.26%.

With `COc1nc(-c2ccc(Cl)cc2)ccc1-c1noc(-c2cccs2)n1`, the max response was -1.17%.

With `Cc1nnc(SCc2cccc(Cl)c2)n(N)c1=O`, the max response was 8.39%.

As to `COc1ccc(C(=O)n2nc(C)c(Br)c2C)cc1OC`, the max response is -2.74%.

As to `COc1ccc(Cl)cc1C(=O)NCC#N`, the max response is -1.71%.

Regarding `CCOC(=O)c1c(-c2ccccc2)oc2cc(Br)c(O)c(C=O)c12`, the max response was 5.72%.

As for `COc1ccc(N(C(=O)c2cccnc2)S(=O)(=O)c2ccc(OC)c(OC)c2)cc1`, the max response was 1.15%.

As to `O=C(COc1ccc(S(=O)(=O)Nc2cccc(C(F)(F)F)c2)cc1)N1CCOCC1`, the max response was -0.756%.

With `Cc1nc2cc(NC(=O)NCc3ccccc3)ccc2o1`, the max response is 21.4% (active).

Regarding `CCOc1ccc(OCCSc2nc3ccccc3n2CC(=O)O)cc1`, the max response is -2.45%.

Regarding `Cc1ccc(C(=O)NCCNC(=O)c2cnccn2)cc1`, the max response was -0.952%.

As to `CCOC(=O)C1=C(c2ccccc2)NC(=S)NC1c1ccc(Cl)cc1` (stereo not drawn), the max response was 1.29%.

For the molecule `COCc1cc(=O)n2[nH]c(C)c(-c3ccccc3)c2n1`, the max response is 1.24%.

As for `COc1ccc(CNC(=O)CSc2n[nH]c(N)n2)cc1OC`, the max response was -3.7%.
